Data on 40 compounds can be found in PubChem BioAssay (NCI).

Test [1] in a line: NCI Yeast Anticancer Drug Screen. Data for the rad50 strain (AID 155).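 Note: 0% = growth of vehicle-only cultures of the same strain.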 Particulars: S. cerevisiae rad50 strain growth inhibition, stronger effect = higher value; at 50.0 µM unless noted. An outline of the steps: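 Inhibition values express reduced yeast growth in compound-treated cultures relative to vehicle-treated controls.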
The nature of test [2]: NCI Yeast Anticancer Drug Screen. Data for the mec2-1 strain (AID 157). As to conditions: S. cerevisiae mec2-1 strain, stronger effect = higher value; at 50.0 µM unless noted. An outline of the steps:
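Strain: mec2-1 (DNA repair/cell cycle alteration). Compound exposure, then growth measured; inhibition expressed relative to vehicle.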

A short description of test [3]: NCI Yeast Anticancer Drug Screen. Data for the sgs1 mgt1 strain (AID 161).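 Note: 0% = growth of cultures given vehicle only.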 As to conditions: S. cerevisiae sgs1 mgt1 strain, stronger effect = higher value; at 50.0 µM unless noted. An outline of the steps: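 Read-out: growth inhibition vs vehicle controls. Cells: mutant yeast strain deficient in DNA damage repair.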
Test [4] can be described thus: NCI Yeast Anticancer Drug Screen. Data for the cln2 rad14 strain (AID 165).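 Note: 0% = growth equal to vehicle treated cultures.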 As to conditions: S. cerevisiae cln2 rad14 strain, stronger effect = higher value; at 50.0 µM unless noted. An outline of the steps: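 Compounds are applied to the cln2 rad14 yeast strain, and growth is then compared with that of vehicle-treated cultures to give inhibition.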
Test [5] can be described thus: NCI Yeast Anticancer Drug Screen. Data for the bub3 strain (AID 167). Particulars: S. cerevisiae bub3 mutant strain, stronger effect = higher value; at 50.0 µM unless noted. An outline of the steps: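 Steps: expose the mutant yeast strain to compound; grow alongside vehicle-treated cultures; measure growth; express inhibition against the vehicle cultures.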
Test [6] is described as follows: NCI Yeast Anticancer Drug Screen. Data for the mlh1 rad18 strain (AID 175). Particulars: S. cerevisiae mlh1 rad18 strain growth inhibition, stronger effect = higher value; at 50.0 µM unless noted. The procedure, abridged: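 Read-out is yeast growth inhibition, calculated against vehicle-only controls. The compound was applied to a strain engineered with DNA damage repair alterations.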

Compounds without any hit were thinned out: in the full panel of roughly 79,000, 15% have a hit. A number with no mark means an inactive call. Activity calls are given as the source filed them. Cut-off read from the data, not from the text of the source: active = growth inhibition above about 70%; inactive = the rest.

As to `Cc1ccc(N[P+](c2ccccc2)(c2ccccc2)c2ccccc2)cc1.[Cl][Fe]([Cl])([Cl])[Cl]`, the growth inhibition was 44.1% in test [1]; 3% in test [2]; 22.9% in test [3]; -8.4% in test [4]; 11.7% in test [5]; 12.6% in test [6].

With `N#Cc1c[nH]c(=O)[nH]c1=O`, the growth inhibition in test [1] is -25.3%; in test [2], -25.4%; in test [3] it was -13.4%; in test [4] it was 2.15%; in test [5] it was 1.85%; in test [6], -45.6%.

As to `CC12CC[C@H](O)C(C)(C)[C@H]1CC[C@](C)(O)C2COc1ccc2ccc(=O)oc2c1` (stereo not given in full), the growth inhibition in test [1] is 86.3% (active); in test [2], 75.2% (active); in test [3], 85.6% (active); in test [4] it was 37.1%; in test [5], 76.3% (active); in test [6], 77.1% (active).

With `CCCCNC(=S)NNC(=O)c1ccncc1`, the growth inhibition in test [1] is -0.35%; in test [2], 3.65%; in test [3], -0.55%; in test [4], 5.5%; in test [5], 10.7%; in test [6] it was 3.45%.

Turning to `O=C(NC1(Sc2ccccc2)CC1)c1ccc(Cl)cc1`, the growth inhibition in test [1] is 17.8%; in test [2], 6.8%; in test [3] it was 8.9%; in test [4] it was 20.6%; in test [5], 13.8%; in test [6], 18.9%.

`CCCCCCSC(=O)NC(C)=O`: the growth inhibition in test [1] is -10.3%; in test [2] it was -0.95%; in test [3], 1.4%; in test [4], -86%; in test [5] it was -18.9%; in test [6], 0%.

On to `CC(=O)C(CCC#N)(CCC#N)C(C)=O`, for which the growth inhibition was -18.6% in test [1]; -24.6% in test [2]; -4.8% in test [3]; -5.95% in test [4]; -1.45% in test [5]; -16.1% in test [6].

Regarding `Cc1ccccc1C(c1ccccc1Cl)[N+](C)(C)C` (stereo not given), the growth inhibition was 35% in test [1]; 14.7% in test [2]; 27.1% in test [3]; 19.2% in test [4]; -3.95% in test [5]; 43.1% in test [6].

Regarding `Cc1cccc(-c2cc3ccccc3c(Cl)n2)n1`, the growth inhibition in test [1] is -4%; in test [2], -23.1%; in test [3], 10.8%; in test [4], -0.6%; in test [5], 7.6%; in test [6], 7.7%.

As to `CCOC(=O)O/C(C)=C\c1ccc(Cl)cc1`, the growth inhibition in test [1] is 2.45%; in test [2] it was -2.65%; in test [3] it was -12.4%; in test [4] it was -50.4%; in test [5], -34.9%; in test [6], 7.05%.

On to `O=c1c2ccccc2c(=O)n2n1-c1cccc(c1)CSSCc1cccc-2c1`, for which the growth inhibition was -16.9% in test [1]; 2.7% in test [2]; -10.6% in test [3]; -3.45% in test [4]; 0.2% in test [5]; -12.8% in test [6].

For `COc1ccc2c(c1)Cc1cc(NC(C)=O)ccc1-2`, the growth inhibition was -4.55% in test [1]; -11.2% in test [2]; 21.5% in test [3]; -47.9% in test [4]; 4.1% in test [5]; 13.1% in test [6].

For `CC(=O)OCCOc1ccc2c(c1)OCO2`, the growth inhibition was 3.2% in test [1]; -1.2% in test [2]; 4.95% in test [3]; -23.6% in test [4]; -1.75% in test [5]; 30.7% in test [6].

`COc1ccc(-c2cc(-c3ccco3)c(C#N)c(=O)[nH]2)cc1`: the growth inhibition was 3.95% in test [1]; 6.2% in test [2]; 14.2% in test [3]; 14.2% in test [4]; 8.65% in test [5]; 27.3% in test [6].

On to `O=C(CCC(=O)c1ccccc1)NCc1ccccc1`, for which the growth inhibition in test [1] is 11.2%; in test [2], -6.2%; in test [3] it was 4.4%; in test [4], 5.55%; in test [5], 6.5%; in test [6] it was 2.1%.

With `CN(C)c1ccc(C(=O)Cc2ccc3ccccc3n2)cc1`, the growth inhibition in test [1] is 98.7% (active); in test [2], 99.2% (active); in test [3], 99.1% (active); in test [4], 98.2% (active); in test [5] it was 98.9% (active); in test [6], 98.9% (active).

As to `O=C(O)c1cccc(C(=O)O)c1-c1c(C(=O)O)cccc1C(=O)O`, the growth inhibition was -5.2% in test [1]; 17.8% in test [2]; 7.7% in test [3]; -80.5% in test [4]; 7.45% in test [5]; 4.05% in test [6].

Turning to `C=CCc1cn(C2CC(OC(=O)c3ccc(Cl)cc3)C(COC(=O)c3ccc(Cl)cc3)O2)c(=O)[nH]c1=O` (stereo not given), the growth inhibition in test [1] was -8.85%; in test [2], -3.6%; in test [3] it was -18.8%; in test [4] it was -8.6%; in test [5], 0.6%; in test [6], -2.4%.

Turning to `CCOC(=O)C(CCc1ccccc1)(NC(C)=O)C(=O)OCC`, the growth inhibition was 10.4% in test [1]; -7.8% in test [2]; 12.3% in test [3]; -4.65% in test [4]; 14.3% in test [5]; -10% in test [6].

In the case of `CC1C=NNC1=O` (stereo not given), the growth inhibition was 19.9% in test [1]; -30.8% in test [2]; 23.5% in test [3]; 3.4% in test [4]; -0.05% in test [5]; 4.5% in test [6].

Turning to `CC(=O)NCCc1c[nH]c2ccc(Cl)cc12`, the growth inhibition in test [1] is -33.5%; in test [2], 21.4%; in test [3], -27.4%; in test [4] it was -11.6%; in test [5], 26.8%; in test [6], -10.1%.

As for `Cc1ccccc1C=NC12CC3CC(CC(C3)C1)C2`, the growth inhibition in test [1] is -24.8%; in test [2] it was -18.1%; in test [3] it was -22.2%; in test [4], 7.2%; in test [5], -8.4%; in test [6], -25.1%.

Regarding `C=CCNC1=C(NC(C)=O)C(=O)c2ccccc2C1=O`, the growth inhibition is 16.1% in test [1]; 0.95% in test [2]; 4.8% in test [3]; -31.2% in test [4]; 28.6% in test [5]; 12.4% in test [6].

As to `O=C1NC(=O)c2c(O)cccc21`, the growth inhibition is 38.5% in test [1]; 23.6% in test [2]; 21.1% in test [3]; 18.2% in test [4]; 13.4% in test [5]; 27.9% in test [6].

Take `OCCCNCc1ccccn1`: the growth inhibition in test [1] was 7.25%; in test [2], -13.7%; in test [3] it was -20.4%; in test [4], 22.2%; in test [5], -12.2%; in test [6] it was -16.6%.

With `COc1ccc(C2=C(Cl)c3cc(OC)c(OC)cc3C2Cl)cc1` (stereo not given), the growth inhibition is 14.8% in test [1]; 22.6% in test [2]; 21.2% in test [3]; 11.8% in test [4]; -0.45% in test [5]; -41.6% in test [6].

In the case of `CC(O)COC(C)C` (stereo not given), the growth inhibition was 8.55% in test [1]; -5.7% in test [2]; 17.7% in test [3]; 2.85% in test [4]; -1.85% in test [5]; 19.8% in test [6].

Take `OC(CN1CCCC1)c1ccccc1` (stereo not given): the growth inhibition in test [1] is -1.8%; in test [2], -11.2%; in test [3], 15.9%; in test [4] it was 28.6%; in test [5], -0.25%; in test [6], -30.6%.

`CCC(NN)C(=O)O` (stereo not given): the growth inhibition was 5.45% in test [1]; -14.1% in test [2]; -33.6% in test [3]; -26% in test [4]; -9.5% in test [5]; -5.35% in test [6].

Take `C/C=C/Cc1n[nH]c(=O)c2c(C)[nH]nc12`: the growth inhibition in test [1] is -13%; in test [2], -13.4%; in test [3] it was -9.55%; in test [4], -13.8%; in test [5] it was -5.85%; in test [6], -17.9%.

In the case of `CCN(CC)CCC(=O)c1ccccc1`, the growth inhibition in test [1] is -7.5%; in test [2] it was -4.25%; in test [3], -8.45%; in test [4], -7.25%; in test [5], -20.1%; in test [6], -7.85%.

In the case of `CCOC(=O)C(=O)/C(=C/N1C(=O)CC(=O)NC1=S)C(=O)OCC`, the growth inhibition is -19.6% in test [1]; -47.2% in test [2]; -25% in test [3]; -13.9% in test [4]; -34.9% in test [5]; -10.6% in test [6].

As to `NC(=S)c1ccc2ccccc2c1`, the growth inhibition was 9.95% in test [1]; 13.9% in test [2]; 15.1% in test [3]; 6.15% in test [4]; 15.2% in test [5]; 9.2% in test [6].

`O=C(O)CC(c1ccccc1)C(CC(=O)O)c1ccccc1` (stereo not given): the growth inhibition was -3.8% in test [1]; 8.75% in test [2]; 17.6% in test [3]; 17.2% in test [4]; 5.95% in test [5]; 9.85% in test [6].

Consider `CC(=O)Oc1cc(S(=O)(=O)Nc2n[nH]c(N)n2)c(S)cc1Cl`, for which the growth inhibition in test [1] was -22.8%; in test [2], -18.3%; in test [3] it was -1.2%; in test [4] it was 11.7%; in test [5], -9.55%; in test [6], 8.45%.

As to `Cc1ccc(NC(=O)c2c(Br)c(Br)c(Br)c(Br)c2C(=O)O)cc1Cl`, the growth inhibition in test [1] was -1.75%; in test [2] it was -5.5%; in test [3], -8.6%; in test [4], -22.4%; in test [5], 2.9%; in test [6] it was -9.25%.

In the case of `NC1=C(O)C(=O)C(c2ccc3c(c2)OCO3)O1` (stereo not given), the growth inhibition was -17.6% in test [1]; -5% in test [2]; -19.9% in test [3]; -30.2% in test [4]; 24.8% in test [5]; -5.2% in test [6].

Turning to `COCc1cccc2ccnc(COC)c12`, the growth inhibition in test [1] was -8.2%; in test [2] it was 2.45%; in test [3], 5.95%; in test [4], 9.4%; in test [5], -8.35%; in test [6], 5.25%.

As for `COC(=O)Nn1c(C)c(C(=O)OC)c(C(=O)Nc2ccccc2)c1-c1ccccc1`, the growth inhibition was 6.1% in test [1]; -3% in test [2]; -5.2% in test [3]; -1.45% in test [4]; 5.05% in test [5]; 23.5% in test [6].

In the case of `COc1ccccc1-n1c(=O)c(N=Nc2ccc(C)cc2)c(O)n(-c2ccccc2C)c1=S`, the growth inhibition in test [1] is -34.8%; in test [2], -10.5%; in test [3], -17.9%; in test [4] it was -44.1%; in test [5], 0%; in test [6] it was -37.5%.
